System: HT29 sg-Ctrl (RNF43 wildtype)
Assay: cell viability activity relative to DMSO (negative = inhibition); higher = more viable cells (less growth inhibition)
Details: 5 µM; 96 h
Method: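 Broad Repurposing Library primary screen at a single dose of 5 uM. HT29 sg-Ctrl and HT29 RNF43 G659fs CRISPR-edited isogenic cells were seeded at 2500 cells/well in 384-well plates in duplicate and treated for 96 h. Viability was read by CellTiter-Glo and reported as % activity relative to DMSO, with MG132 as the positive control (negative = growth inhibition).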

Q: For C=C1CC[C@@H]2[C@](C)(CO)[C@H](O)CC[C@@]2(C)[C@@H]1C/C=C1/C(=O)OC[C@H]1O, which cell viability activity is on record?
A: -0.518%

Q: Which cell viability activity does the source give for O=c1[nH]cc(F)c(=O)[nH]1 here?
A: -14.8%

Q: COC(=O)[C@H]1[C@H]2C[C@@H]3c4[nH]c5cc(OC)ccc5c4CCN3C[C@H]2C[C@@H](OC(=O)c2cc(OC)c(OC)c(OC)c2)[C@@H]1OC was tested. Which cell viability activity did it give?
A: -40.7%

Q: How did the cell viability activity turn out when c1cncc(CN2CCC(n3ncc4c(N5CCOCC5)nc(-c5ccc6[nH]ccc6c5)nc43)CC2)c1 was run?
A: -75.2%

Q: COc1cc(-c2ncn(/C=C/C(=O)OC(C)C)n2)cc(C(F)(F)F)c1 was tested. Which cell viability activity did it give?
A: -76.9%

Q: CCc1nc(C(N)=O)c(Nc2ccc(N3CCC(N4CCN(C)CC4)CC3)c(OC)c2)nc1NC1CCOCC1 was tested. Which cell viability activity did it give?
A: -61.8%

Q: Which cell viability activity does the source give for O=C(/C=C/c1ccc(CN(CCO)CCc2c[nH]c3ccccc23)cc1)NO here?
A: -92.2%

Q: How did the cell viability activity turn out when CN(C)C/C=C/C(=O)Nc1ccc(C(=O)Nc2cccc(Nc3ncc(Cl)c(-c4c[nH]c5ccccc45)n3)c2)cc1 was run?
A: -86.4%

Q: Which cell viability activity does the source give for CCCCCCCC(=O)N[C@H](CN1CCCC1)[C@H](O)c1ccc2c(c1)OCCO2 here?
A: -40.4%

Q: C=CCCCCCCCCC(=O)O was tested. Which cell viability activity did it give?
A: -72%

Q: CCN(c1cc(C#CCN2CCOCC2)cc(C(=O)NCc2c(C)cc(C)[nH]c2=O)c1C)[C@H]1CC[C@H](N(C)CCOC)CC1 was tested. Which cell viability activity did it give?
A: -35.6%

Q: With CCc1cnn2c(NCc3ccc[n+]([O-])c3)cc(N3CCCC[C@H]3CCO)nc12 as the molecule, how does the cell viability activity read?
A: -84.3%

Q: With CC[C@@]1(O)C(=O)OCc2c1cc1n(c2=O)Cc2cc3c([N+](=O)[O-])cccc3nc2-1 as the molecule, how does the cell viability activity read?
A: -95.5%

Q: With C[n+]1cc2c3c(ccc2c2ccc4cc5c(cc4c21)OCO5)OCO3 as the molecule, how does the cell viability activity read?
A: -96.2%

Reference: the supplement of paper PMC9177965
